Tb PFK inh – qHTS Assay to Find Inhibitors of T. brucei phosphofructokinase | T. brucei PFK, ADP-Glo luminescence | actives 0.17% (n = 330,000) | ATP-dependent 6-phosphofructokinase (Trypanosoma brucei brucei), O15648 | Potency, µM (titrated, usually from 57.5 µM), hits mostly inhibitors | AID 485367, 2010; further: nearly all actives have a fitted effect of over 60% in size
Target sequence (O15648 whole entry, looked up): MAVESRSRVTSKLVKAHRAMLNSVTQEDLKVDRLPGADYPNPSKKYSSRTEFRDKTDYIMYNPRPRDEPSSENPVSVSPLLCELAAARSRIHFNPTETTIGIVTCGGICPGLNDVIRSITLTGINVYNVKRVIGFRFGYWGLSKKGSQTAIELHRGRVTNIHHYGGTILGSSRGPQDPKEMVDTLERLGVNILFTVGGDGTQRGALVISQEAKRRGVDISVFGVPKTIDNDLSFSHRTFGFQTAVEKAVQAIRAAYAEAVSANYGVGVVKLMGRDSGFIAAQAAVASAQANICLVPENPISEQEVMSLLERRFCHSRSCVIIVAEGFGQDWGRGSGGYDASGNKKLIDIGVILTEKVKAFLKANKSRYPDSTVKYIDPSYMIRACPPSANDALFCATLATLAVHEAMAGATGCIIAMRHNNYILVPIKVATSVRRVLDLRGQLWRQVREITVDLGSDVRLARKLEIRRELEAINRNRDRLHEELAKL
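Activity is normalized to no-enzyme wells (full inhibition) and 1.25 nM enzyme wells (no inhibition). Reaction: 0.5 mM F6P, 0.1 mM ATP, 45 min RT, ADP-Glo luminescence; concentration-response curves fitted and classed by quality.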
AT treatment – qHTS Assay for Identifying a Potential Treatment of Ataxia-Telangiectasia; F2112 A-T fibroblasts, KAP-1 phosphorylation AlphaLISA; neocarzinostatin DNA damage 30 min before lysis; Potency, µM (top dose mostly 57.5 µM), usual class: activators; actives 0.19% (n = 320,000); further: nearly all actives have a fitted effect of over 45% in size
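ATM-like activity read as KAP-1 phosphorylation via AlphaLISA donor/acceptor antibody pairs after lysis and 6 hr at 25C. Cells were ATM-null patient fibroblasts (F2112, hTERT), dosed 60 min, then exposed to the DSB inducer NCS for 30 min.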
GCN5L2 inh – qHTS Assay for Inhibitors of GCN5L2 | Histone acetyltransferase KAT2A (Homo sapiens), Q92830 | GCN5L2 HAT assay, ThioGlo1 CoA-SH fluorescence | Potency, µM (top dose mostly 58.9 µM), actives largely listed as inhibitors | actives 0.21% (n = 390,000)
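Preincubate 20nM GCN5L2 with compound 15 min, RT → add 50uM ThioGlo1 + 75uM H3(1-25) + 70uM acetyl-CoA → read fluorescence 0 and 20 min. Primary qHTS; fluorescent artifacts likely.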
p53 reactivation – qHTS assay for re-activators of p53 using a Luc reporter | H1299 p53-A138V BP100-luciferase reporter, luminescence, 24 h | Potency, µM (doses to about 92.2 µM), hits mostly activators | actives 0.063% (n = 320,000); further: nearly all actives have a fitted effect of over 45% in size
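p53-null H1299 cells stably carrying temperature-sensitive p53-A138V and a BP100-luciferase reporter were pinned with compounds (4-point, 1:5 series) and held 24 hrs at 37 deg C. Luminescence was read 10 min after detection reagent.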
ERG Ets-DNA blk – qHTS for Small Molecule Inhibitors of the ERG Ets/DNA interaction; fluorescence polarization, His-ERG Ets domain / labelled DNA; AID 624246, 2012; Potency, µM (highest dose often 76.9 µM), most hits filed as inhibitors; actives 0.028% (n = 370,000); active means well fitted inhibition curve with a large enough effect in the polarisation, with a control signal flat; inconclusive means small, poorly fitted or top-dose-only effect, or effect the other way, or a change in a side signal; inactive means no such curve, though single readings can be large or run the other way; the % refers to the polarisation;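 further: polarization taken with two DNA probes labelled with fluorescein and Texas red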
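His-tagged ERG Ets domain (1 uM in the protein solution; 300mM KCl, 50mM Tris-HCl, 1mM EDTA, 1mM DTT, pH 7.5) received compound, then a probe mix of 5 nM fluorescein-DNA and 100nM Texas-615-DNA. Fluorescence polarization was read for both dyes.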
ASM inhibitor – Inhibitors of Secretory Acid Sphingomyelinase (S-ASM): qHTS. actives 0.006% (n = 340,000). placental ASM, HMU-PC fluorogenic substrate, 60 min. Sphingomyelin phosphodiesterase (Homo sapiens), P17405. Potency, µM (titrated, usually from 57.5 µM), hits mostly inhibitors
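qHTS format. ASM enzyme prepared from human placenta hydrolyses the fluorogenic substrate HMU-PC0 (9 uM final) over 60 min at 37 °C after a 10 min compound preincubation.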
Each line names hits and unclear results; the compound was inactive in the other large screens; ! = repeats disagree. Sampled rows, rich in hits. Any-hit rate of the full collection: about 0.55%. Unless noted, the call rests on the fitted dose curve; in most records, active means well fitted curve in the direction sought with a large enough effect; inconclusive means small, poorly fitted or top-dose-only effect, or another doubt; inactive means no such curve, though single readings can be large; an effect the other way counts as inactive or inconclusive.

O=C(c1ccccc1)C(CCC(CN1CCOCC1)C(=O)c1ccccc1)CN1CCOCC1 (stereo unspecified)	AT treatment 35µM
Cc1ccc(NNS(=O)(=O)c2ccc(C)cc2)cc1	Tb PFK inh inconclusive, GCN5L2 inh 35µM
CCOC(=O)C1CCCCN1C(=O)c1oc2c(Cl)cc(C)cc2c1C (stereo unspecified)	Tb PFK inh inconclusive
CC(C)Oc1nc(-c2ccccc2Cl)nc2ccccc12	AT treatment 32µM
CSCC[C@H](NC=O)C(=O)N[C@@H](CC(C)C)C(=O)N[C@@H](Cc1ccccc1)C(=O)O	none (no result: Tb PFK inh, AT treatment, p53 reactivation, ERG Ets-DNA blk, ASM inhibitor)
COc1cccc(-n2c(=O)c3c(C)c(C(=O)N(C)C)sc3n(CC(=O)Nc3ccc(C)cc3Cl)c2=O)c1	none (no result: Tb PFK inh, AT treatment, p53 reactivation, ASM inhibitor)
CC1=C(c2ccc(C(C)C)cc2)S(=O)(=O)NC1=NCc1ccc(Cl)cc1	none (no result: Tb PFK inh, AT treatment, p53 reactivation, ASM inhibitor)
C(=N\Nc1nc2ccccc2[nH]1)/c1ccccc1	none
N=c1oc2c3c4c(cc2cc1C(=O)Nc1ccccc1)CCCN4CCC3	AT treatment 16µM, p53 reactivation inconclusive
O=C(Nc1nc(-c2cccc(Br)c2)cs1)Oc1ccccc1	GCN5L2 inh inconclusive, p53 reactivation inconclusive (no result: ERG Ets-DNA blk)
COc1ccc2sc(-c3ccc(N(C)C)cc3)c(C#Cc3cncn3C)c2c1	AT treatment 31.6µM
Cc1ccc(Nc2c(-c3ccccn3)nc3cc(C)ccn23)cc1	p53 reactivation inconclusive
Cc1ccc(S(=O)(=O)NNC(=O)C(=O)NNS(=O)(=O)c2ccc(C)cc2)cc1	none
CCCCNc1ccc2c3c(cccc13)C(=O)N(CCCC)C2=O	AT treatment 28µM, ERG Ets-DNA blk inconclusive, ASM inhibitor inconclusive
COC1OC(COC(=O)c2ccccc2)C(OC(=O)c2ccccc2)C1OC(=O)c1ccccc1 (stereo unspecified)	GCN5L2 inh inconclusive
COc1cccc(CN2C(=O)c3cccc(N)c3C2=O)c1	AT treatment 25µM
Cc1cc(C)n(-c2n[nH]c(=O)c3ccccc23)n1	AT treatment 18µM
O=C(c1ccc(F)cc1)C(CN1CCOCC1)c1ccccc1 (stereo unspecified)	AT treatment 40µM (no result: ERG Ets-DNA blk)
COc1ccc(C(=O)c2cn(Cc3ccccc3F)c3ccc(F)cc3c2=O)cc1	none (no result: Tb PFK inh, AT treatment, p53 reactivation, ASM inhibitor)
COC(=O)c1c(NC(=O)c2cc(=O)c3cc(C)cc(C)c3o2)sc2c1CCC2	none (no result: Tb PFK inh, AT treatment, p53 reactivation, ASM inhibitor)
O=c1c(C(c2ccc(Cl)cc2)c2c(O)nc3n(c2=O)CCCS3)c(O)nc2n1CCCS2	AT treatment 31.6µM
c1ccc2c(c1)SCc1c-2[nH]c2ccccc12	GCN5L2 inh 22.4µM (no result: Tb PFK inh, AT treatment, p53 reactivation, ERG Ets-DNA blk, ASM inhibitor)
CCC(=O)Nc1ccc2c(c1)nc(CN1CCN(C(C)=O)CC1)n2C	GCN5L2 inh 32µM (no result: AT treatment)
Cc1ccc(CN(Cc2ccco2)C(=O)COc2ccccc2C)cc1	none (no result: Tb PFK inh, AT treatment, p53 reactivation, ASM inhibitor)
COc1ccc2sc(-c3ccc(N(C)C)cc3)c(C#CCCO)c2c1	AT treatment 25.1µM, GCN5L2 inh inconclusive
Cc1ccc(Cc2c(C)nc3nc(SCC(=O)NC(C)c4ccccc4)nn3c2C)cc1 (stereo unspecified)	ERG Ets-DNA blk inconclusive (no result: Tb PFK inh, AT treatment, p53 reactivation, ASM inhibitor)
CCCCCCc1cc2cc(S(=O)(=O)c3ccc(F)cc3)c(=O)oc2cc1O	AT treatment 28µM
CN(C)CCCN(CCCN(C)C)C(=S)Nc1ccc(S(=O)(=O)N2CCOCC2)cc1	AT treatment 18µM
O=C(OC[C@H]1O[C@@H](OC(=O)c2cc(O)c(O)c(OC(=O)c3cc(O)c(O)c(O)c3)c2)[C@H](OC(=O)c2cc(O)c(O)c(OC(=O)c3cc(O)c(O)c(O)c3)c2)[C@@H](OC(=O)c2cc(O)c(O)c(OC(=O)c3cc(O)c(O)c(O)c3)c2)[C@@H]1OC(=O)c1cc(O)c(O)c(OC(=O)c2cc(O)c(O)c(O)c2)c1)c1cc(O)c(O)c(OC(=O)c2cc(O)c(O)c(O)c2)c1	Tb PFK inh 0.095µM, GCN5L2 inh inconclusive (no result: ERG Ets-DNA blk, ASM inhibitor)
Cc1c(-c2ccccc2)c(=O)oc2c(CN3CCCC3)c(O)ccc12	GCN5L2 inh 35.5µM (no result: Tb PFK inh, AT treatment, p53 reactivation, ASM inhibitor)
Cc1c(CC(=O)NCc2ccccc2)c(=O)oc2c(C)c(O)ccc12	none (no result: Tb PFK inh, AT treatment, p53 reactivation, ASM inhibitor)
CCc1ccc(-c2csc(NC(=O)Oc3ccccc3)n2)cc1	p53 reactivation 14µM
COc1ccc2sc(-c3ccc(N(C)C)cc3)c(C#CC(C)(C)O)c2c1	AT treatment 31.6µM
CCCC(=O)c1ccc(N2CCCCCC2)c(F)c1	p53 reactivation 40µM
c1cncc(CNc2ncnc3ccc(-c4ccoc4)cc23)c1	GCN5L2 inh 28µM! (no result: ERG Ets-DNA blk)
O=C(Cc1sc(Nc2ccccc2)nc1-c1ccccc1)NCc1ccccc1	p53 reactivation 40µM
COc1ccc2sc(-c3ccc(SC)cc3)c(C#CC(C)(C)O)c2c1	AT treatment inconclusive
CCOC(=O)C1CCCN(c2c(C(=O)c3ccccc3)cnc3ccc(F)cc23)C1 (stereo unspecified)	none (no result: Tb PFK inh, AT treatment, p53 reactivation, ASM inhibitor)
Cc1cc(C)n(-c2nnc(Cl)c3ccccc23)n1	none
O=C(Nc1nc(-c2ccccn2)cs1)C1CC1	p53 reactivation 22.4µM
CC1=NN(C(N)=S)C(=O)C1N=Nc1ccc(F)cc1 (stereo unspecified)	p53 reactivation 25µM
S=c1[nH]cc(-c2ccccc2)n1-c1ccccc1	Tb PFK inh inconclusive, GCN5L2 inh 3.5µM
Cn1c(=O)oc2cc(S(=O)(=O)N3CCCC(C(=O)NCCc4ccccc4)C3)ccc21 (stereo unspecified)	none (no result: Tb PFK inh, AT treatment, p53 reactivation, ASM inhibitor)

Screens (PubChem)
